# Assay results reported in PubChem BioAssay (NCATS).
# Results filed as inconclusive are left out. A call without a number means that no potency is given here. Calls of active or inactive are those of the source. Calls follow the shape of the dose curve; as a rule, active = well fitted curve in the direction sought with a large enough effect; inconclusive = small, poorly fitted or top-dose-only effect, or another doubt; inactive = no such curve, though single readings can be large; an effect the other way counts as inactive or inconclusive.
# Legend:
# [1] = tested on: Zika virus NS2B-NS3 protease; experiment: Primary screen GU AMC qHTS for Zika virus inhibitors (AID 1347154); also: nearly all actives have a fitted effect of over 70% in size
# Procedure, shortened: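 Unlinked Zika NS2B hydrophilic domain/NS3 protease domain noncovalent complex (25 nM final) in 10 mM Tris-HCl pH 8.0, 0.01% Tween 20, with AMC peptide substrate. Fluorescence (ex 340, em 450 nm) change over 15 min, room temperature; percent inhibition fitted to 4-parameter Hill equation.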
# [2] = tested on: Zika virus NS2B-NS3 protease (unlinked complex); experiment: Primary screen GU Rhodamine qHTS for Zika virus inhibitors: Unlinked NS2B-NS3 protease assay (AID 1347159); also: nearly all actives have a fitted effect of over 60% in size; also: potency is read from the fitted curve at half-maximal effect
# Procedure, shortened: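 Percent inhibition derives from the 15-min fluorescence change (ex 480, em 540 nm), normalized to no-enzyme and no-inhibitor wells. Reactions contained 25 nM NS2B-NS3 complex and 1.5 microM substrate in 10 mM Tris-HCl pH 8.0.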
Structure (SMILES),Potency [1],Potency [2]
Nc1nc(NCCNc2ncc(-n3ccnc3)c(-c3ccc(Cl)cc3Cl)n2)ccc1[N+](=O)[O-],inactive,inactive
O=C(CCCCCCC(=O)Nc1ccc([C@H]2O[C@@H](CSc3nc(-c4ccccc4)c(-c4ccccc4)o3)C[C@@H](c3ccc(CO)cc3)O2)cc1)NO,–,8.91 µM (active)
NC(=O)c1c(OCc2c(F)cc(Br)cc2F)nsc1NC(=O)NCCCCN1CCCC1,inactive,inactive
